# PubChem BioAssay AID463173 (ICCB-Longwood Screening Facility, Harvard Medical School, 2010)
# About 4,300 (8.3%) of roughly 52,000 compounds were called active. For the sample, actives were picked, then their nearest neighbours and some compounds at random. Values without a mark were called inactive. No stated cut-off is given here; in the data, active means survival mostly below about 52% (no sharp cut-off); inactive means mostly above about 56%.
# Tested on: DeltatarO mutant
# Test: growth inhibition of S. aureus wild type versus tarO mutant, primary screen, teichoic acid synthesis inhibitors, RN4220, OD600 (AID 463173)
# Details: OD600, 18 h, hits give low values, screened at 18.75 µg/mL (by protocol)
row,SMILES,survival
1,Cc1cc2nc(-c3ccc(OCc4ccccc4Cl)cc3)cc(C(F)(F)F)n2n1,25% (active)
2,COc1cccc(Cn2c(NCc3ccc(C)cc3)nc3c2c(=O)n(C)c(=O)n3C)c1,79%
3,COc1ccc(CCNC(=O)c2cc3c(=O)n4ccccc4nc3n2C)cc1,61%
4,O=C(Cn1ncc2c3ccccc3n(Cc3cccc(Cl)c3)c2c1=O)NCCC1=CCCCC1,90%
5,CCOC(=O)c1cccc(NC(=O)N2CCOCC2)c1,80%
6,Cc1cn(C(=O)c2ccccc2)c(=O)[nH]c1=O,57% (active)
7,N#Cc1ccc(CSc2nnc(-c3ccc(Br)cc3)o2)cc1,87%
8,Cc1ccccc1CN1C(=O)c2ccccc2Sc2ccc(C(=O)NCc3cccs3)cc21,93%
9,CCOc1ccccc1N1CCN(C(=O)C2CCN(Cc3ccc(OC)cc3)CC2)CC1,98%
10,Cc1cc(C)c2c(=O)cc(C(=O)Nc3ccc(S(=O)(=O)Nc4nc(C)cc(C)n4)cc3)oc2c1,103%
11,CC(=O)Nc1ccc(S(=O)(=O)NCC2CCC(C(=O)NCCN(CC(C)C)CC(C)C)CC2)cc1 (stereo not given),61%
12,N=c1n(CC(=O)O)c2ccccc2n1Cc1ccccc1,84%
13,CC(C)(C)C(=O)N1CCN(c2nc3c(F)cccc3s2)CC1,82%
14,Cc1cc(C)cc(OCC(=O)N2CCC(c3nc4ccccc4s3)CC2)c1,85%
15,Cc1nc2cc(-c3ccccc3)nn2c(C)c1CCC(=O)Nc1ccc(F)cc1F,61%
16,Cc1ccc(NS(=O)(=O)c2ccc3c(c2)CCN3C(=O)C2CC2)c(C)c1,58%
17,CCOc1ccc(-n2c(=O)c3c(C)c(C)sc3n(Cc3cc(=O)n4cc(Cl)ccc4n3)c2=O)cc1,69%
18,CC(C)CCNC(=O)c1cccc(Nc2nc3ccccc3n3nnnc23)c1,39% (active)
19,Cc1cc(=O)n(Cc2ccccc2Cl)c2c1c(C)nn2-c1ccccc1,100%
20,Cn1c(=O)c2c(nc(NCc3ccccc3)n2Cc2ccccc2)n(C)c1=O,38% (active)
21,Cc1cc(C)c(NC(=O)CSc2nc3nccnc3c(=O)n2CCc2c[nH]c3ccccc23)c(C)c1,48%
22,COc1ccc(NC(=O)c2cc3c(=O)n(Cc4cccs4)ccc3nc2C)cc1,75%
23,Cc1ccc(CCNC(=O)CCSCc2ccccc2Cl)cc1,20% (active)

row,SMILES,survival
1,COc1ccc2c(C)cc(SCC(=O)Nc3nsc(-c4ccc(C(C)(C)C)cc4)n3)nc2c1,56%
2,Cc1ccccc1Cn1c(=O)n(CCCCC(=O)NCc2ccccc2Cl)c(=O)c2ccccc21,93%
3,Cc1ccc(Cn2ccnc2SCC(=O)NCc2ccc(F)cc2)cc1,101%
4,COc1cccc(CNC(=O)CCCn2c(=O)c3cccn3c3ccc(F)cc32)c1OC,43% (active)
5,CCOc1ccc(N2CC(c3nc4ccccc4n3CCOc3ccc(CC)cc3)CC2=O)cc1 (stereo not given),55% (active)
6,CCOC(=O)c1noc2nc(C)n(Cc3cccc(C#N)c3)c(=O)c12,87%
7,Cc1ccccc1OCCCCn1c(CCNC(=O)C(C)(C)C)nc2ccccc21,36% (active)
8,COc1ccc(/C=C/C(=O)Nc2ccc(Cl)c(Cl)c2)cc1,66%
9,CC(C)C(=O)Nc1nnc2n1CCS2,101%
10,CCN(C(=O)c1cc2c(s1)-c1c(C)cccc1OC2)c1cc(C)ccc1C,-1% (active)
11,O=C(NCc1ccc(F)cc1)c1ccc2c(O)c(S(=O)(=O)c3ccccc3)c(=O)[nH]c2c1,66%
12,Cc1[nH]c2ccccc2c1C(c1ccccc1)c1cccs1 (stereo not given),7% (active)
13,COc1ccccc1NC(=O)C1=C(C)Nc2nc(SC)nn2C1c1ccccc1Cl (stereo not given),87%
14,CCc1ccc(NC(=O)CC2C(=O)N(c3ccccc3)C(=O)N2C(C)C)cc1 (stereo not given),-5% (active)
15,COC(=O)c1ccc(NC(=O)Cn2c(=O)oc3ccccc32)cc1,69%
16,Cc1ccc(NC(=O)COc2ccc(-c3nn(C)c(=O)c4ccccc34)cc2)cc1,48%
17,Cc1ccc2c(=O)cc(C(=O)Nc3sc4c(c3C(=O)NCC3CCCO3)CCCC4)oc2c1C (stereo not given),85%
18,O=C(Nc1ccc(-c2nc3cc(Cl)ccc3o2)cc1)c1cc(Br)ccc1Cl,93%
19,Cc1ccc(CNC(=O)c2ccc3c(c2)CCN3S(=O)(=O)c2ccc(Br)cc2)cc1,80%
20,Cc1ccc(CCNC(=O)c2ccc(Cn3c(=O)c4cccn4c4cccnc43)cc2)cc1,52%
21,CCCc1cnc2c(c1SCC(=O)Nc1c(C)cc(C)cc1C)c(=O)n(C)c(=O)n2C,94%
22,O=C(Nc1ccc(F)cc1)C1CCN(c2nc3ccccc3n3cccc23)CC1,75%
23,COC(=O)c1cc2sc(C)cc2n1Cc1cccc(OC)c1,1% (active)

row,SMILES,survival
1,Cc1noc(/C=C/c2ccco2)c1S(=O)(=O)N1CCC(C(=O)Nc2ccc(F)c(Cl)c2)CC1,100%
2,CCC(Cn1nnc2ccccc2c1=O)NC(=O)Nc1cc(OC)cc(OC)c1 (stereo not given),88%
3,CCn1c(=O)c2cc(C(=O)NCCc3cccc(C)c3)sc2c2ccccc21,70%
4,Cc1cn2c(=O)cc(COC(=O)c3ccc(NC(=O)c4ccc(C(C)(C)C)cc4)cc3)nc2s1,20% (active)
5,Cc1ccc(NC(=O)N2CCc3c(sc4c3CCCC4)C2c2ccccc2)cc1F (stereo not given),102%
6,Cc1ccc(NC(=O)CSc2nnc(-c3cc4occc4n3C)n2-c2ccccc2C)c(C)c1,88%
7,Cc1cccc(-c2noc(-c3cccnc3NCc3ccc(Cl)cc3)n2)c1,73%
8,COc1ccc(Nc2nc3ccc(Cl)cc3n3nnnc23)cc1OC,102%
9,CC(C)(C)OC(=O)N1CCC(c2c(C(=O)NCc3cccs3)cnn2-c2cccc(F)c2)CC1,-5% (active)
10,CCOc1cccc(NC(=O)CSc2ncc(-c3ccccc3)[nH]2)c1,49%
11,COc1ccc(OC)c(NC(=O)c2c(NCc3sccc3C)sc3c2CCCCC3)c1,78%
12,COc1ccc(CC(=O)NCc2nc3cccnc3n2Cc2ccc(C)cc2)cc1,92%
13,CCc1ccccc1NC(=O)Cn1cc(C(=O)c2ccncc2)c(=O)c2cc(C)ccc21,83%
14,CCn1c(SCC(N)=O)nc2ccccc21,79%
15,CCOC(=O)c1scc(-c2ccc(C)cc2)c1S(=O)(=O)Nc1ccc(OC)c(Cl)c1,77%
16,O=C(COc1ccccc1)NCCc1csc(-c2cccc(F)c2)n1,78%
17,COc1ccc(NC(=O)CSC2=Nc3ccccc3C3=NC(CCC(=O)NCc4cccs4)C(=O)N23)cc1 (stereo not given),93%
18,O=C(Cn1cc(S(=O)(=O)N2CCCC2)c(S(=O)(=O)N2CCCC2)c1)Nc1cccc(F)c1,98%
19,O=C(CN1C(=O)COc2ccc(S(=O)(=O)N3CCCCCC3)cc21)NCc1ccc(Cl)cc1,113%
20,CCc1ccc(N(CC(=O)NCC2CCCO2)S(C)(=O)=O)cc1 (stereo not given),66% (active)
21,O=C(CC1C(=O)N(c2ccccc2)C(=O)N1CCC1=CCCCC1)Nc1ccc(F)cc1 (stereo not given),48%
22,Cc1ccccc1NC(=O)c1ccc(NC(=O)N2CCSc3ncccc32)cc1,-2% (active)
23,Cn1cc(S(=O)(=O)N2CCCCC2)cc1C(=O)N1CCN(c2ccc(F)cc2)CC1,55%

row,SMILES,survival
1,Cc1nc2nc(SCC(=O)NCCc3ccccc3)nn2c(C)c1Cc1c(F)cccc1Cl,37% (active)
2,Cc1ccc(C(=O)CSc2nnc3ccc4ccccc4n23)cc1,60%
3,COc1ccc(N2C(=O)CS(=O)(=O)C23C(=O)N(Cc2c(F)cccc2Cl)c2ccccc23)cc1 (stereo not given),86%
4,O=C1CN(C(=O)Nc2ccccc2Cl)C(c2ccccc2)c2c(sc3c2CCCC3)N1 (stereo not given),73%
5,Cc1cc2nc(-c3ccc(NC(=O)c4ccccc4F)cc3)oc2cc1C,66%
6,CC(=O)c1cccc(NC(=O)c2cc3sc(Cl)cc3n2C)c1,122%
7,Cc1ccc(-n2nc3ccc(NC(=O)Cc4ccc(Cl)cc4)cc3n2)cc1,79%
8,CCOC(=O)c1c(C)[nH]c(C)c1S(=O)(=O)N1CCCC(C(=O)NCc2cccc(OC)c2)C1 (stereo not given),78%
9,CC(NC(=O)c1ccc2c(c1)N(Cc1ccc(Cl)cc1)C(=O)c1ccccc1S2(=O)=O)c1ccccc1 (stereo not given),90%
10,CC(C)N1C(=O)C(O)(c2c[nH]c3ccccc23)c2ccccc21 (stereo not given),129%
11,CCOc1ccc(NC(=O)c2ncn(-c3ccccc3)n2)cc1,83%
12,CCc1cccc(NC(=O)C2CCCN(S(=O)(=O)c3cccs3)C2)c1 (stereo not given),80%
13,Cc1cc(C)c(S(=O)(=O)N2CCC(n3c(C(F)(F)F)nc4cccnc43)CC2)c(C)c1,79%
14,CC(C)N(Cc1nc(-c2ccc(Cl)cc2)no1)C(=O)c1ccco1,68%
15,O=C(NCCc1ccc(Cl)cc1)c1cc2c(s1)-c1ccccc1OC2,61%
16,CCOC(=O)c1cc(C)n(CC2CCC(C(=O)Nc3ccc(C)c(F)c3)CC2)c1C (stereo not given),64%
17,O=C(COc1ccc(Cl)cc1)Nc1ccc(C(=O)OCc2cc(=O)n3ccsc3n2)cc1,88%
18,Cc1nn(-c2ccccc2)c(OC(=O)C(C)(C)C)c1Sc1ccccc1,62%
19,CC(C)CNC(=O)N1[C@H](c2cccs2)[C@@H](C)C(=O)[C@@H](C)[C@@H]1c1cccs1,54%
20,Cc1cc(C)c2c(-n3cccc3)c(C(=O)NCCCN3CCCCC3C)sc2n1 (stereo not given),93%
21,O=C(COc1ccccc1)Nc1nnc2n1CCS2,86%
